Each structure is given as a SMILES string. Hit rate of the full screen: of about 63,000 compounds, about 1,100 (1.7%) were called active. Only a selection was taken, and actives are over-represented in it overall. Results with a measured potency or affinity are listed apart. Unmarked numbers belong to inactive results. Cut-off read from the data, not from the text of the source: active = cytotoxicity above about 50%; inactive = the rest.

This test in a line: cytotoxicity in HPDE-C7 cells, cell-based, fluorescence, HTS (AID 430).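 Note: cells exposed to compound for 48 hours before viability readout; 0% = vehicle and 100% = reference cytotoxic drug.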 Conditions: HPDE-C7 pancreatic duct cells viability, at 10 µM, stronger effect = higher value.
For `O=C(CCCCn1c(=O)c2ccccc2n(Cc2ccc(F)cc2Cl)c1=O)NCc1ccco1`, the cytotoxicity was 2.9%.

Consider `Oc1ccc(CNc2ccc(F)cc2)c2cccnc12`, for which the cytotoxicity is 45.3%.

As to `Cc1nn(CCC(=O)O)c2nc(-c3cccnc3)cc(C(F)(F)F)c12`, the cytotoxicity is -17.9%.

In the case of `COc1cc2c3c(c1)C1(C(=O)N3C(C)(C)C=C2C)C(C#N)=C(N)Oc2cc(O)ccc21` (stereo not given), the cytotoxicity is -9.2%.

As for `COCC(C)NC(=O)c1cc(-c2ccc(OC)c(OC)c2)on1` (stereo not given), the cytotoxicity was -3%.

As for `CCC(C)(C)n1nnnc1C(c1cc2ccc(C)cc2[nH]c1=O)N(Cc1cccnc1)Cc1ccco1` (stereo not given), the cytotoxicity is 23.4%.

As to `Cc1cccc(OCCCN2CCCCCC2)c1`, the cytotoxicity is 19.3%.

On to `CCOC(=O)c1[nH]c(C)c(C(=O)Nc2ccc(C)c(C)c2)c1C`, for which the cytotoxicity was 8.5%.

With `Fc1ccc(-c2cc3nc(-c4ccccc4)cc(N4CCOCC4)n3n2)cc1`, the cytotoxicity was -7%.

For `c1ccc(-c2nnc(N3CCN(c4ccccn4)CC3)c3ccccc23)cc1`, the cytotoxicity is 5.2%.

As to `O=C(Nc1ccccc1-c1nc2ccccc2o1)c1ccc2c(c1)OCCO2`, the cytotoxicity is 77.2% (active).

For `Cc1cc(NC(=O)C2CCCN(S(=O)(=O)c3c(C)noc3C)C2)no1` (stereo not given), the cytotoxicity is 9.5%.

Regarding `c1ccc(CN2CCN(c3ncnc4c3[nH]c3ccccc34)CC2)cc1`, the cytotoxicity was 15.2%.

Turning to `CCOC(=O)C(C)Sc1nnc(Cn2c(=O)sc3ccccc32)n1-c1ccccc1` (stereo not given), the cytotoxicity was 18.4%.

Take `Nc1nc(-c2ccccc2)cc(N2CCCCC2)n1`: the cytotoxicity is 50.6% (active).

Consider `COc1ccc(-n2nnnc2-c2cccc(OC)c2)cc1`, for which the cytotoxicity is 68.4% (active).

Turning to `Nc1c(S(=O)(=O)c2cccc(Cl)c2)c2nc3ccccc3nc2n1CCN1CCOCC1`, the cytotoxicity was -2%.

Regarding `CN1Cc2cc(C(=O)c3cc(Cl)cc(CSc4ncccn4)c3O)cnc2NC1=O`, the cytotoxicity was 68.2% (active).

Regarding `COc1ccc(NC(C)=O)cc1NC(=O)CSc1nnc(-c2ccccc2)n1N`, the cytotoxicity is -1.2%.

On to `Cc1ccccc1OCC(O)Cn1c(SC(C)C)nc2c1c(=O)[nH]c(=O)n2C` (stereo not given), for which the cytotoxicity was 0.7%.

For the molecule `Cc1c(C(=O)OCC2CCCO2)[nH]c2c1C(=O)CC(c1ccco1)C2` (stereo not given), the cytotoxicity was 62.4% (active).

As for `CC(=O)C(C(C)=O)c1c(Cl)c(O)c(O)c2c(C(=O)c3ccccc3)coc12`, the cytotoxicity was 82.2% (active).

For the molecule `ONC(=Nc1ccccc1)C(=Nc1ccccc1)NO`, the cytotoxicity is 0.4%.

As to `Cc1cccc(-c2nc(CS(=O)CC(=O)NC3CCCC3)c(C)o2)c1` (stereo not given), the cytotoxicity was 10.3%.

On to `COC(=O)C(C)NC(=O)C1CCCN1S(=O)(=O)c1cc(C)c(Cl)cc1C` (stereo not given), for which the cytotoxicity is 7.8%.

Turning to `O=C(O)C(CC(=O)N1CCOCC1)NCc1ccccc1` (stereo not given), the cytotoxicity is 5.6%.

`CCOC(=O)N1CCC(NC(=O)CC(NS(=O)(=O)c2ccc(Cl)cc2)c2ccco2)CC1` (stereo not given): the cytotoxicity was -6.1%.

Consider `Fc1ccc(OCc2nc(-c3ccc(Br)o3)no2)c(F)c1`, for which the cytotoxicity is 6.5%.

Consider `N#CC(c1nc2ccccc2nc1N1CCCC1)S(=O)(=O)c1ccccc1` (stereo not given), for which the cytotoxicity was -10.1%.

`CN(C)CCNc1nc(-c2ccco2)c2c(c1C#N)CC(C)(C)OC2`: the cytotoxicity was 2.7%.

Consider `O=C1C(Cl)=C(NCCCN2CCOCC2)C(=O)N1CCc1ccccc1`, for which the cytotoxicity was 1.4%.

Take `O=C(Nc1ccccc1)c1ccc(S(=O)(=O)NCc2ccco2)cc1`: the cytotoxicity is -0.2%.

For the molecule `COc1ccc(CNC(=O)C2CC(c3ccc(OC)cc3)=NO2)cc1` (stereo not given), the cytotoxicity was 17.5%.

For `O=C1c2ccccc2NC(c2ccc(F)cc2)N1Cc1ccco1` (stereo not given), the cytotoxicity was 1.1%.

For `CCn1c(=O)cc(C(=O)OC)sc1=Nc1ccc(F)c(F)c1`, the cytotoxicity is 17.4%.

Consider `O=C(Nc1ccccc1Cl)N1CCN(c2ccc3nnc(-c4ccc(F)cc4)n3n2)CC1`, for which the cytotoxicity was 17.7%.

With `Cc1cc(N2CCOCC2)n2nc(-c3cccc(F)c3)cc2n1`, the cytotoxicity is -16.6%.

As for `COc1cccc(OCc2nc3ccccc3c(=O)n2N)c1`, the cytotoxicity is -8.2%.

As for `COc1cccc(C=Nc2cc(C)on2)c1O`, the cytotoxicity was -3.2%.

As to `CC(C)CSc1nc2c(c(=O)[nH]c(=O)n2C)n1CC(O)COc1cccc2ccccc12` (stereo not given), the cytotoxicity is 68.7% (active).

In the case of `CCOC(=O)c1[nH]c(C)c(C(=O)Nc2cccc(Cl)c2C)c1C`, the cytotoxicity is 43.9%.

For the molecule `CCC(C)NC(=O)CCS(=O)(=O)c1ccc2c(c1)n(C)c(=O)c(=O)n2C` (stereo not given), the cytotoxicity was -0.5%.

Take `CCC(c1nnnn1C1CCCC1)N(Cc1cccs1)Cc1cc2cc(C)ccc2[nH]c1=O` (stereo not given): the cytotoxicity was 56.4% (active).

`CCN(CC)C(=O)CSc1nnc(-c2cnccn2)n1-c1ccccc1`: the cytotoxicity was -10.7%.

`Cc1ccc(Nc2cc(C)nc3nc(C)nn23)c(C)c1`: the cytotoxicity was -12.6%.

For `CSc1cccc(NC(=O)CSc2nc3ccccc3o2)c1`, the cytotoxicity was -17.5%.

Turning to `CC(C)Cn1c(N)c(C(=O)NCC2CCCO2)c2nc3ccccc3nc21` (stereo not given), the cytotoxicity was 26.3%.

For `CCN(CCCNC(=O)C1CCN(S(=O)(=O)CC)CC1)c1ccccc1`, the cytotoxicity was -4%.

For the molecule `CC(Oc1ccc(Cl)cc1Cl)C(=O)Nc1ccncc1` (stereo not given), the cytotoxicity is -0.5%.

`O=S(=O)(c1ccc(Oc2ccc(-c3nnco3)cc2)nc1)N1CCC(Cc2ccccc2)CC1`: the cytotoxicity was 62.7% (active).

For `O=C(Nc1cccc2ncccc12)c1cccnc1`, the cytotoxicity is -4.6%.

With `CC1(C)OC(=O)C(=CNc2cccc(C(=O)O)c2)C(=O)O1`, the cytotoxicity was -20.6%.

On to `CC(=NCC1CCNCC1)C1=C(O)CC(C)(C)CC1=O`, for which the cytotoxicity was -8.1%.

On to `CCc1ccc(C(=O)N2CCN(c3ccc(F)cc3)CC2)s1`, for which the cytotoxicity is -18.1%.

For the molecule `Cc1ccc2cc3c(nc2c1)N(Cc1ccco1)CC3`, the cytotoxicity was -15.5%.

For the molecule `O=C(CSc1nnc(-c2ccco2)o1)NC(=O)C1COc2ccccc2O1` (stereo not given), the cytotoxicity was -12.2%.

Regarding `C=CCn1c(SCC(=O)C(C)(C)C)nnc1-c1cccs1`, the cytotoxicity is -5.8%.

As to `O=C(CSC1=NCCS1)Nc1ccccc1F`, the cytotoxicity is -3.4%.

As to `O=C1c2ccccc2C(=O)N1CCc1nc2ccccc2c(=O)n1CCCn1ccnc1`, the cytotoxicity is -20.5%.

Turning to `CCOC(=O)N1CCN(C(=O)c2cccc(OC)c2OC)CC1`, the cytotoxicity is 6.7%.

With `CCOC(=O)C1=C(C)NC(=O)NC1c1ccc(OC)c(Cl)c1` (stereo not given), the cytotoxicity was -1.8%.

Regarding `COC(=O)c1cc(Cc2ccc(N)c(C(=O)OC)c2)ccc1N`, the cytotoxicity is 1.9%.

Take `CCc1cc2c(N3CCN(c4ccccc4)CC3)ncnc2s1`: the cytotoxicity is 75.1% (active).

Take `Cc1ccc(C)c(N2CCN(C(=O)c3ccc(NS(=O)(=O)c4c(C)noc4C)cc3)CC2)c1`: the cytotoxicity was 41.2%.

In the case of `COc1ccc(C(=O)N2CCN(C(=O)c3cc(OC)c(OC)c(OC)c3)CC2)cc1`, the cytotoxicity was 5.9%.

As for `CC(NC(=O)c1noc2c1CCCC2)c1ccccc1` (stereo not given), the cytotoxicity was 4.7%.

`COC(=O)c1ccc(CSc2nc(N)cc(N)n2)cc1`: the cytotoxicity is -4.4%.

Turning to `CCc1cc(C(=O)Cc2nc3ccccc3[nH]2)c(O)cc1O`, the cytotoxicity is 9.1%.

For `Cc1ccc(C(N)=S)c(C)c1`, the cytotoxicity was -27.6%.

On to `O=C(O)c1ccc(OCc2occc2C(=O)O)cc1`, for which the cytotoxicity is -2.7%.

`CN(C)C(=O)N1CCC(C(=O)NCc2ccccc2)CC1`: the cytotoxicity was -9.6%.

Regarding `CCOCC(=O)Nc1cccc(NC(C)=O)c1`, the cytotoxicity was -3.5%.

Take `Cc1ccc(CCNC(=O)NC(C)(C)C)cc1`: the cytotoxicity is -6.5%.

As to `C=CCNc1nc(-c2sc(NC(C)=O)nc2C)cs1`, the cytotoxicity is 11.6%.

As for `COc1ccc2cc(CN(Cc3ccco3)Cc3nnnn3C3CCCCC3)c(=O)[nH]c2c1`, the cytotoxicity is 23.1%.

Consider `CCN1CCN(c2c(Cl)cccc2NC(=O)c2ccc(Br)o2)CC1`, for which the cytotoxicity is 1.5%.

In the case of `O=S1(=O)C=C(Sc2nc3ccccc3s2)c2ccccc21`, the cytotoxicity is 109% (active).

For `CN(C)CCCNc1ncnc2c1cnn2-c1ccccc1`, the cytotoxicity was -5.5%.

With `O=C(Nc1ccc(N2CCN(C(=O)c3ccco3)CC2)c(Cl)c1)c1cccs1`, the cytotoxicity is 16.9%.

`Fc1cccc(CSc2ncnc3c2oc2ccccc23)c1`: the cytotoxicity is 12.4%.

Consider `CCOc1ccc2nc(-c3ccccc3)[nH]c2c1`, for which the cytotoxicity was 56.7% (active).

In the case of `COc1ccccc1NC(=O)c1ccc(Cl)c(S(=O)(=O)N2CCOCC2)c1`, the cytotoxicity was -10.1%.

For the molecule `CCCCCn1c(=NC(C)=O)c(C#N)cc2c(=O)n3ccccc3nc21`, the cytotoxicity was 8.8%.

On to `COc1ccc(N2CCN(C(=O)c3ccc(CS(=O)(=O)c4ccc(OC)cc4)o3)CC2)cc1`, for which the cytotoxicity was -11.6%.

As for `c1ccc(CCc2nc(-c3ccccn3)no2)cc1`, the cytotoxicity was 6.2%.

Take `CCOC(=O)c1c(C)oc2c1c(C(c1cccnc1)N1CCN(C)CC1)c(O)c1ccccc12` (stereo not given): the cytotoxicity is 112% (active).

As to `CCCCCCc1cc2cc(C(=O)NC)c(=N)oc2cc1O`, the cytotoxicity is 19.4%.

For `CCCOc1ccccc1C1CC(=O)NC2=C1C(=O)CCC2` (stereo not given), the cytotoxicity is 47.3%.

Turning to `CCCCNc1nc2ccccc2n1CC(=O)N1CCc2ccccc2C1`, the cytotoxicity is -0.3%.

`COc1ccc(N2CC(O)=C(c3nc4ccccc4s3)C2=N)c(OC)c1`: the cytotoxicity was 20.6%.

On to `CCN(CC)C(=O)C1CCCN(C/C(C)=C/c2ccccc2)C1` (stereo not given), for which the cytotoxicity was -8.8%.

Take `COc1ccc(CNC(=O)C2CCCN(S(=O)(=O)c3cnc[nH]3)C2)cc1` (stereo not given): the cytotoxicity was -4.6%.

For the molecule `Cc1cccc(-n2nnnc2SCC(=O)c2cc(C)n(CC3CCCO3)c2C)c1` (stereo not given), the cytotoxicity is -31.6%.

Take `COc1ccc2c(c1)OC(O)(C(F)(F)F)CC2=O` (stereo not given): the cytotoxicity was -3.3%.

Consider `CC(C)c1[nH]nc2c1C(C(C)C)C(C#N)=C(N)O2` (stereo not given), for which the cytotoxicity is -24.3%.

Values taken from PubChem BioAssay AID430 (Sanford-Burnham Center for Chemical Genomics, 2006).
